Experimental data as given in PubChem BioAssay (NCI).
Compounds without any hit were thinned out: in the full panel of roughly 83,000, 20% have a hit.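 The endpoint reported here, percent growth, reads 100 for growth as untreated, 0 for no net growth and -100 for all cells dead.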 Activity calls are given as the source filed them. How the source made its calls: active means growth percent below 10; inactive means the rest.

Legend:
Assay in all cases: NCI-60 one-dose screen, 48 h (100 = growth as untreated, 0 = no growth, -100 = all killed)
Details in all cases: 10 µM unless noted
[1] = tested on: HCT-15 colon
[2] = tested on: HT29 colon
[3] = tested on: SNB-75 CNS
[4] = tested on: SNB-19 CNS
[5] = tested on: U251 CNS
[6] = tested on: PC-3 prostate
[7] = tested on: SK-MEL-5 melanoma
[8] = tested on: UACC-62 melanoma
[9] = tested on: LOX IMVI melanoma
[10] = tested on: SK-MEL-28 melanoma

Measured: growth

NC(=NCc1ccccc1)C(N=Nc1ccccc1)C(=O)NCc1ccccc1 (stereo not given)
inactive: [1] 49.1% | [2] 18.3% | [3] 96.9% | [4] 63.4% | [5] 26.7% | [6] 62.7% | [7] 103% | [8] 76.6% | [9] 42.7% | [10] 106%

CC/C(=C\c1ccc(OC)cc1)C(=O)c1ccc(OC)cc1
inactive: [1] 92.7% | [2] 90.3% | [3] 77.3% | [4] 85.7% | [5] 91.7% | [6] 75.7% | [7] 101% | [8] 78.7% | [9] 95.1% | [10] 106%

O=[N+]([O-])c1cc(Br)c2cccc3c2c1CC3
inactive: [1] 100% | [2] 108% | [3] 100% | [4] 98.7% | [5] 99.8% | [6] 96.2% | [7] 102% | [8] 89% | [9] 109% | [10] 106%

Cc1ccc(C(=O)/C(=C\c2ccc([N+](=O)[O-])cc2)S(=O)Cc2ccc(F)cc2)cc1 (stereo not given)
active: [1] 7.72% | [2] -49.1% | [5] -7.84% | [6] -0.882% | [8] -34.5% | [9] -39%
inactive: [3] 57.1% | [4] 41.2% | [7] 64.6% | [10] 17.3%

COc1ccc(/C=C/c2nc(Nc3ccc(Cl)cc3)c3ccccc3n2)cc1
inactive: [1] 34.8% | [2] 48.3% | [3] 61.7% | [4] 64.4% | [5] 45.7% | [6] 54.5% | [7] 69.7% | [8] 14.3% | [9] 18.4% | [10] 90.2%

COc1ccc(OC)c(-c2cc(-c3ccc(Cl)cc3)c3c(N)c(C(=O)c4ccc(Cl)cc4)sc3n2)c1
inactive: [1] 106% | [2] 91.1% | [3] 73.6% | [4] 103% | [5] 101% | [6] 81.4% | [7] 107% | [8] 92.2% | [9] 98.3% | [10] 105%

COc1ccc2c(c1)oc1c(C)c3c(c(C)c12)C(=O)N(CCN1CCOCC1)C3=O
inactive: [1] 102% | [2] 99.3% | [3] 99.5% | [4] 97.5% | [5] 105% | [6] 82.8% | [7] 97.5% | [8] 93.3% | [9] 96.4% | [10] 103%

O=c1[nH]nc(-c2ccccc2)c2sc3ncc(-c4ccc(Br)cc4)n3c12
inactive: [1] 94.5% | [3] 19.7% | [4] 44.7% | [5] 38.9% | [6] 50.2% | [7] 78.9% | [8] 47.5% | [9] 36.9% | [10] 57.6%
active: [2] 9.13%

C=C1C(=O)O[C@H]2[C@H]1CC/C(COC(=O)NCc1c[nH]c3ccc(Cl)cc13)=C\CC[C@@]1(C)O[C@@H]21
inactive: [4] 32.3%
active: [1] -60.2% | [2] -78.8% | [3] -6.74% | [5] -3.11% | [6] 9.72% | [7] -17.6% | [8] -73.8% | [9] -76.3% | [10] -63%

C=CC(=O)N[C@@H](/C=C/C(=O)OCC)Cc1ccc(-c2cc(Cl)cc(Cl)c2)cc1
active: [7] -88.2% | [8] 9%
inactive: [1] 15.2% | [2] 20.3% | [3] 40.3% | [4] 33.9% | [5] 20.2% | [6] 16.9% | [9] 36.6% | [10] 39.8%

O=C1Nc2ccccc2/C1=C\c1c(-c2ccc(F)cc2)nc2ccccn12
inactive: [1] 58.2% | [2] 58.7% | [3] 71.3% | [4] 77.7% | [5] 93.3% | [6] 62.5% | [7] 58% | [8] 65.1% | [9] 68.3% | [10] 87.2%

COc1cccc2c1c1nc3cc(C)c(C)cc3nc1n2CCN(C)C
active: [9] 1.15%
inactive: [1] 13.1% | [2] 11% | [3] 34% | [4] 25.4% | [5] 25.9% | [6] 18.3% | [7] 10.7% | [8] 14.6% | [10] 36%

COc1cccc(-c2nc3occn3c2-c2ccnc(NCCNS(=O)(=O)c3cccc4ccccc34)n2)c1
inactive: [1] 103% | [2] 96.7% | [3] 103% | [4] 97.8% | [5] 108% | [6] 99.6% | [7] 98.8% | [8] 93.7% | [9] 102% | [10] 115%

COc1cc2nc(-c3ccc(Cl)cc3)cc(OCCCN3CCOCC3)c2cc1OC
inactive: [1] 19.2% | [2] 22.3% | [3] 37.5% | [4] 73.5% | [5] 47.3% | [6] 54% | [10] 60.1%
active: [7] -52.6% | [8] -20.9% | [9] -56%

CC(C)(C)c1cc(/C=N/NC(=O)c2ccccc2NC(=O)c2cccs2)c(O)c(C(C)(C)C)c1
inactive: [1] 17.1% | [2] 25.3% | [3] 34.9% | [4] 40.6% | [5] 13.8% | [6] 30.3% | [7] 22.9% | [8] 13.1% | [10] 51.5%
active: [9] -34.2%

O=C(O)c1ccc2c(c1)C(=O)N(Cc1ccccc1)C2=O
inactive: [1] 99.9% | [2] 99.9% | [3] 94.2% | [4] 95.1% | [5] 92.7% | [6] 96.2% | [7] 99.7% | [8] 97.9% | [9] 95.7% | [10] 110%

COc1cccc(-c2cc(C(=O)Nc3ccc(/C=C/c4ccc(OC5CCN(C)CC5)cc4)cc3)ccc2OC)c1
inactive: [7] 96% | [8] 69.6% | [10] 41.7%
active: [1] -61.8% | [2] -60.1% | [3] -50.3% | [4] -11.1% | [5] -92.6% | [6] 8.53% | [9] -86.9%

CCCCCCCCO/N=C\c1c2c(O)c3c(O)c(C)c4c(c3c1O)C(=O)C(C)(O/C=C\C(OC)C(C)C(OC(C)=O)C(C)C(O)C(C)C(O)C(C)/C=C\C=C(\C)C(=O)N2)O4 (stereo not given)
inactive: [1] 19.1% | [3] 36% | [4] 29.2% | [5] 13.7% | [6] 13.1% | [7] 17.7% | [8] 26.2% | [9] 30.2% | [10] 51.5%
active: [2] 2.82%

Fc1ccc2c(-c3cncn3CCc3ccccc3)c[nH]c2c1
inactive: [1] 95.7% | [2] 85.4% | [3] 47.7% | [4] 85.1% | [5] 91.9% | [6] 86.8% | [7] 90.2% | [8] 73.3% | [9] 94.8% | [10] 98.8%

COc1ccc(C/C(=C(\C)c2ccc(OCCN3CCCC3)cc2)c2ccc(OCCN3CCCC3)cc2)cc1
active: [2] -58.1% | [5] -39.7% | [7] -48.8% | [8] -55.6% | [9] -92.5% | [10] -86.9%
inactive: [1] 11.9% | [3] 83.2% | [4] 72.6% | [6] 50.9%

N#CC1=C(N)Oc2c(cnn2-c2ccc([N+](=O)[O-])cc2[N+](=O)[O-])C1c1ccccc1 (stereo not given)
inactive: [1] 93.2% | [2] 110% | [3] 86.5% | [4] 104% | [5] 102% | [6] 105% | [7] 97.1% | [8] 93% | [9] 102% | [10] 106%

C=C(C)[C@@H]1CC[C@]2(C(=O)N3CCN(C)CC3)CC[C@]3(C)[C@H](CC[C@@H]4[C@@]5(C)C/C(=C/c6ccncc6)C(=O)C(C)(C)[C@@H]5CC[C@]43C)[C@@H]12
inactive: [1] 35.8% | [2] 15.8% | [3] 87.9% | [4] 64.2% | [5] 47% | [6] 23.7% | [7] 59.8% | [8] 71% | [9] 55.9% | [10] 76.9%

COc1cc(CC(=O)c2ccc(O)c(OC)c2)ccc1O
inactive: [1] 110% | [2] 94.3% | [3] 96.8% | [4] 98.2% | [5] 92.5% | [6] 83.1% | [7] 101% | [8] 94.8% | [9] 96.7% | [10] 97.2%

Cn1c(N2NC(=O)C(N=Nc3ccc(S(N)(=O)=O)cc3)C2=O)nc(-c2ccco2)c(C#N)c1=O (stereo not given)
inactive: [1] 61.7% | [2] 85.3% | [3] 64.5% | [4] 99.7% | [5] 96.9% | [6] 82.9% | [7] 98% | [8] 83.5% | [9] 76.8% | [10] 102%

c1ccc(-c2c(-c3ccccc3)[n+](Cc3ccc4ccccc4c3)c(-c3cccc4ccccc34)n2Cc2ccc3ccccc3c2)cc1
active: [1] -52.9% | [2] -49.7% | [3] -57.9% | [4] -68.9% | [5] -94.9% | [6] -60.8% | [7] -98.4% | [8] -64.8% | [9] -98.9% | [10] -71.8%

COc1cc(/C=C/C(=O)c2nc3cc(F)ccc3nc2C)cc(OC)c1OC
inactive: [1] 48.1% | [2] 68.5% | [3] 89.9% | [4] 77.9% | [5] 36.7% | [6] 68.1% | [7] 81% | [8] 62.2% | [9] 20.8% | [10] 61.3%

Nc1nc(Nc2ccccc2SSc2ccccc2Nc2nc(N)nc(-c3cccs3)n2)nc(-c2ccsc2)n1
inactive: [1] 56.7% | [2] 98.7% | [3] 98.3% | [4] 87.7% | [5] 53.1% | [6] 57.2% | [7] 94.7% | [8] 71% | [9] 35.9% | [10] 98.7%
